# PI5P4K alpha inh: PI5P4K alpha (human) kinase inhibition. P48426. max response, %. hit rate 1.2% among 330,000. PI5P4Kalpha enzyme, ADP-Glo luminescence, 60 min; stronger effect = lower value; active = max response of -50% or lower; inconclusive = between -30% and -50%; inactive = -30% or higher; note: value at the top dose of about 77 µM
#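 Compounds were pin-transferred onto PI5P4Kalpha and substrate in HEPES pH 7.4 buffer with EGTA, CHAPS and 5% DMSO. ATP (5 microM final) started the reaction, which ran 60 minutes at room temperature before ADP-Glo detection.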
# USP2a block: inhibitors of human ubiquitin-specific protease USP2a; O75604; USP2 core, Ub-CHOP2 coupled fluorogenic reporter, 485/531; Potency, µM (titrated, usually from 38.3 µM), for the others: at the top dose activity change, negative = inhibition, actives largely listed as inhibitors; hit rate 0.01% among 330,000; AID 463254;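 note: potency is the fitted concentration of half-maximal effect; plate controls were DMSO wells for no effect and full inhibition by NEM control for full effect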
#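 USP2 core (10nM final) preincubated 30min RT with compound in 20mM Tris-HCl pH 8.0, 2mM CaCl2, 2mM beta-mercaptoethanol, 0.05% CHAPS; 25nM Ub-CHOP2 plus 25nM reporter substrate added, fluorescence (Ex485/Em531) read after 60min.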
# WRN helicase inh: blocks human WRN helicase; Q14191; WRN helicase unwinding, fluorescent forked duplex, kinetic; Potency, µM (top dose mostly 114 µM), without a hit: at the highest dose activity change, negative = inhibition, most hits filed as inhibitors; hit rate 0.46% among 360,000; note: potency is the fitted concentration of half-maximal effect; nearly all actives have a fitted effect of over 55% in size
#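 WRN at 20 nM final was preincubated with compound for 15 min at room temperature; reaction started with 100 nM forked duplex oligonucleotide carrying fluorophore and quencher plus 2 mM ATP (final). Unwinding followed kinetically by red fluorescence (ex 525/em 598 nm).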
# USP1 inh: USP1/UAF1 (human) deubiquitinase inhibition. O94782. recombinant USP1/UAF1, Ub-Rhodamine cleavage fluorescence. Potency, µM (top dose mostly 57.1 µM), for the others: at the top dose activity change, negative = inhibition, actives largely listed as inhibitors. hit rate 0.23% among 390,000; note: potency is the fitted concentration of half-maximal effect; nearly all actives have a fitted effect of over 60% in size
#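 High-throughput fluorogenic screen: 1nM USP1/UAF1 complex, Ub-Rho substrate 150nM final, 50mM HEPES pH 7.8 with 0.5mM EDTA, 0.1 mg/ml BSA, 1mM TCEP and 0.01% Tween-20.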
# PLK1 PBD inh: PLK1 (human) polo-box domain binding inhibition; P53350; Plk1 PBD binding of FITC phosphopeptide, fluorescence polarization; Potency, µM, without a hit: max response, negative = inhibition, hits mostly inhibitors; hit rate 2.8% among 360,000; AID 720504; note: potency is the fitted concentration of half-maximal effect; series mostly up to about 57 µM; nearly all actives have a fitted effect of over 65% in size
# Target sequence (P53350 whole entry, looked up, the tested form may be a part): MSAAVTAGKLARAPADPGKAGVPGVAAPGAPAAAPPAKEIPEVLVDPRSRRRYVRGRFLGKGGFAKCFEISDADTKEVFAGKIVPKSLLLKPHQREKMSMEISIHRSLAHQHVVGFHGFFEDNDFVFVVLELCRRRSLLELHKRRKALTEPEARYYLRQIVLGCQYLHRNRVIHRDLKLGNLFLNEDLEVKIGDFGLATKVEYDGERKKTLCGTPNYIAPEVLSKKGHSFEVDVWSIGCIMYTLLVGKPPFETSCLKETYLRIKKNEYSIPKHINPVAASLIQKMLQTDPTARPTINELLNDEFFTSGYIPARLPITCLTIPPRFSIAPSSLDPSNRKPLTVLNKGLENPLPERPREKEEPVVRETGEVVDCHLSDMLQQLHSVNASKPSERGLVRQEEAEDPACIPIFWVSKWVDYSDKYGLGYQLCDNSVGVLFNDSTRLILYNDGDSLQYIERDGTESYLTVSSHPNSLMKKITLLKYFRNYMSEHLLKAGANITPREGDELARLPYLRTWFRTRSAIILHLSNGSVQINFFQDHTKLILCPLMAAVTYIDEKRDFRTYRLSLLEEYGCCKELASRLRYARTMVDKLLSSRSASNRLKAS
# Numbers without * were called inactive; ? = inconclusive; nt = no result shown; [ ] = another dose, or the depositor's remark. Hits are enriched below; roughly 3.3% of the tested compounds scored in any of these assays. Unless noted, calls come from the whole dose curve; as a rule, active = well fitted curve in the direction sought with a large enough effect; inconclusive = small, poorly fitted or top-dose-only effect, or another doubt; inactive = no such curve, though single readings can be large; an effect the other way counts as inactive or inconclusive. Unless noted, % is set by controls: 0 for no effect and ±100 for the full control effect.
SMILES,PI5P4K alpha inh,USP2a block,WRN helicase inh,USP1 inh,PLK1 PBD inh
COc1ccc(OCC(=O)N/N=C2\CCCCc3ccccc32)cc1,-62.6*,-1.1%,-8.5%,-9.3%,10.6µM*
CCCCn1c(CNC(=O)C23CC4CC(CC(C4)C2)C3)nnc1SCC(=O)Nc1ccccc1,nt,nt,nt,-11.3%,nt
O=C(O)c1ccccc1-c1ccccc1C(=O)Nc1ccc(-c2nc3cc(Cl)ccc3o2)cc1,-0.5,5.1%,-19.5%,-18.9%,21.2µM*
CC(=O)Nc1ccc(N2C(=O)c3cccc4c(O)ccc(c34)C2=O)cc1,?,?,50.1µM*,28.2µM*,4.74µM*
Cc1ccc2c(c1)-c1onc(C(=O)N3CCN(c4ccc(Cl)cc4)CC3)c1CO2,nt,nt,nt,-16.8%,nt
CCCCCCCC/C=C\CCCCCCCC(=O)O,22.4,-0.4%,nt,?,10.6µM*
C[C@H](NC(=O)N1CCn2c1nc1ccccc12)C(=O)NC1CC1,5.1,0.6%,-8.8%,-25.2%,3.1%
Cc1cc(C)cc(N2C(=O)CC(Sc3ncn[nH]3)C2=O)c1 (centres undefined),-0.5,-0.6%,0.4%,-20.8%,23.8µM*
O=c1c(O)c(-c2ccc(O)cc2O)oc2cc(O)cc(O)c12,nt,1.4%,nt,nt,nt
O=C(Oc1cc(-c2ccccc2)no1)c1ccc(Cl)cc1,2.1,-1.0%,-2.5%,-2.6%,23.8µM*
Cc1cc(F)ccc1S(=O)(=O)Nc1ncnc2sc3c(c12)CCC3,-18.0,-0.7%,0.8%[57.1 µM],-12.4%,16.8µM*
Cc1ccccc1CS(=O)(=O)c1ncc(Cl)c(C(=O)Nc2ccc(F)cc2)n1,-5.2,1.1%,-11.2%,-26.9%,18.9µM*
NC1=NC(=O)/C(=C/c2cc(Br)c(O)c(Br)c2)S1,-89.1*,3.2%,-15.6%[11.6 µM],-13.8%,-1.4%
CCOc1ccc(NC(=O)CN2C(=O)C(c3ccccc3)=NC23CCC(C)CC3)cc1 (centres undefined),nt,nt,nt,0.6%,nt
O=C(Nc1ccccc1N1CCOCC1)C1Cc2ccccc2CN1C(=O)c1ccco1 (centres undefined),-18.6,5.1%,1.6%,-7.2%,-23.4%
COc1ccc(-c2nn3c(C4CCCCC4)nnc3s2)cc1OC,nt,-2.6%,-4.8%,-10.0%,21.2µM*
CCN(CC)C(=O)c1sc2c(c1C)c(=O)n(-c1ccc(Cl)c(Cl)c1)c(=O)n2Cc1cc(=O)n2ccccc2n1,nt,nt,nt,-1.0%,nt
C=CCOc1ccc(/C=C\c2nc(O)c([N+](=O)[O-])c(=O)[nH]2)cc1OCC,-55.1*,2.1%,-18.2%[11.6 µM],-11.4%,-15.4%
S=C(Cc1cccnc1)N1CCOCC1,-23.3,-0.2%,5.0%,0.9%,23.8µM*
Cc1cccc(C)c1NC(=O)c1nc(S(=O)(=O)Cc2ccccc2)ncc1Cl,-1.3,-0.3%,-20.4%,-3.9%,?
CCOc1ccccc1N1CC(c2nc3ccccc3n2CCOc2ccccc2OC)CC1=O (centres undefined),nt,nt,nt,-9.2%,nt
Cc1[nH][nH]c(=O)c1C(c1c(C)[nH][nH]c1=O)c1cn(Cc2ccc(F)cc2)c2ccccc12,-25.8,-2.4%,-5.1%[11.6 µM],?,?
Cc1ccc2oc(C(=O)N(Cc3cccc(F)c3)C3CCS(=O)(=O)C3)c(C)c2c1 (centres undefined),nt,nt,nt,-13.2%,nt
COc1ccc(CNC(=O)Cn2nc(N3CCN(c4ccccc4)CC3)ccc2=O)c(OC)c1,nt,nt,nt,-7.0%,nt
COc1ccc(OC)c(NC(=O)c2nnn(CC(=O)Nc3ccc(C(C)C)cc3)c2N)c1,nt,nt,nt,13.1%,nt
SMILES,PI5P4K alpha inh,USP2a block,WRN helicase inh,USP1 inh,PLK1 PBD inh
Cc1cccc(N2CCN(C(=O)CN3C(=O)COc4ccc(S(=O)(=O)N5CCC(C)CC5)cc43)CC2C)c1 (centres undefined),nt,nt,nt,-16.3%,nt
C#CC(C)(CC)NC(=O)Cn1nnc(-c2ccc(OCc3ccccc3F)cc2)n1 (centres undefined),nt,nt,nt,14.9%,nt
Cc1ccc(N2C(=O)[C@@H]3CSC(c4ccc(Cl)cc4)N3C2=O)cc1 (some centres undefined),nt,nt,nt,-13.6%,nt
Cc1cc(=O)nc2c3ccccc3n(CC(=O)NCCCN3CCOCC3)n12,-26.0,0.2%,-1.9%,-23.6%,18.9µM*
COc1ccc(NC(=O)/C(Cl)=C(/Cl)S(=O)Cc2ccccc2Cl)cn1 (centres undefined),?,-1.0%,11.2µM*,?,1.5µM*
CCC1Sc2ccc(S(=O)(=O)CCC(=O)Nc3cccc(Br)c3)cc2NC1=O (centres undefined),-6.5,-1.7%,-8.4%,-14.0%,11.9µM*
Cc1cc2c(SCC(=O)Nc3ccccc3O)ncnc2s1,-17.8,nt,7.3%,-14.7%,29.9µM*
COc1cc(C(c2c(C)[nH][nH]c2=O)c2c(C)[nH][nH]c2=O)cc(Br)c1OC,7.8,-4.5%,-8.8%,-21.9%,26.7µM*
COc1c(CC=C(C)C)cc(C2CC(=O)c3c(O)cc(O)cc3O2)cc1CC=C(C)C (centres undefined),-6.1,-14.5%,-7.3%,-18.0%,-7.2%
COc1ccc(-n2nc3c(N4CCC(C(=O)NCC(C)c5ccccc5)CC4)nnc(C)c3c2C)cc1 (centres undefined),-12.0,3.4%,1.1%,-25.3%,6.7µM*
O=C(Nc1ccc(F)cc1)c1nc(S(=O)(=O)Cc2ccccc2)ncc1Cl,-8.2,0.0%,3.7%,?,16.8µM*
CC1(C)Cc2c(C#N)c(N3CCN(C(=O)c4ccco4)CC3)nc(-c3ccco3)c2CS1,nt,?,39.8µM*,?,-23.9%
CC[C@@]1(c2ccccc2C)C(=O)N(C(=O)OC)N1C(=O)OC,0.2,0.9%,2.5%,-25.3%,10.6µM*
Cn1cnnc1SCC(=O)Nc1cccc(C(=O)O)c1,-13.5,1.7%,-2.8%,-7.1%,2.2%
COc1ccc(NS(=O)(=O)c2cc(Br)cc3c2N(C(=O)C2CC2)CC3)cc1OC,nt,nt,nt,-20.0%,nt
Cc1cccc(C)c1NC(=O)CSc1nccn1C,nt,nt,nt,-13.5%,nt
CC(C)c1cccc(-c2ccc3c(c2)S(=O)(=O)c2cccc(C(=O)NCc4ccco4)c2C3=O)c1,-23.1,-11.9%,-11.1%[11.6 µM],?,42.3µM*
CCOC(=O)c1c(NC(=O)COc2ncnc3ccccc23)sc(C)c1C,5.1,0.6%,7.3%,-13.5%,-6.2%
CCOC(=O)c1sc(=S)n(CC)c1N,0.8,3.8%,0.2%,-24.2%,-19.7%
CCOc1ccc(NC(=O)CCCn2c(C)c3cnn(-c4ccccc4)c(=O)c3c2C)cc1,nt,nt,nt,-20.4%,nt
O=C(O)c1ccccc1N=Nc1ccc(O)cc1,-17.4,nt,3.0%,-20.8%,29.9µM*
O=C(NCCc1ccc(Cl)cc1)c1cc(-c2ccncc2)nc2ccccc12,5.8,0.2%,-2.6%,-3.0%,-18.4%
COc1cc(C(=O)Nc2nnc(-c3sccc3C)s2)cc(OC)c1OC,-5.7,-1.4%,50.1µM*,?,0.7%

# Bioassay records: PubChem BioAssay, National Center for Advancing Translational Sciences (NCATS)
